# Targets with a hit are over-represented here; the source holds about 7,900 in all. About 0.6% of all pairs of compound and target were hits. A number with no mark means an inactive call.
# Assays:
# Assay in all cases: log2 fold change, soluble protein after heating vs DMSO (PISA); higher = thermal stabilisation; K562 cells, 10 uM, 30 min; active = over 0.2 and 3.5 SD of the protein, either way, in both replicates (recomputed)
# [1] = compound: CC[C@@H]1C(=O)N(C)c2cnc(Nc3ccc(C(=O)NC4CCN(C)CC4)cc3OC)nc2N1C1CCCC1
# Outline: (§1)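 K562 cells at 2×10^6 cells/mL were treated for 30 min with 10 μM compound, and aliquots were heated for 3 min over 48°C-58°C before pooling. Extraction used PBS with 0.5% NP-40 at 4°C, and soluble protein was the supernatant after 21,000xg for 90 min, measured by TMTpro 16plex LC-MS/MS with channel sums equalised. Thermal stability values, relative to control samples and from duplicates, are log2 fold changes.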
# volasertib = compound: CC[C@@H]1C(=O)N(C)c2cnc(Nc3ccc(C(=O)N[C@H]4CC[C@H](N5CCN(CC6CC6)CC5)CC4)cc3OC)nc2N1C(C)C [volasertib]
# Outline: as §1
# [2] = compound: CC[C@H](C)N1C=C(C2=C(C=C(C=C21)C3=CN=C(C=C3)N4CCNCC4)C(=O)NCC5=C(C=C(NC5=O)C)C)C
# Outline: as §1
# epoxomicin = compound: CC[C@H](C)[C@@H](C(=O)N[C@@H]([C@@H](C)O)C(=O)N[C@@H](CC(C)C)C(=O)[C@]1(CO1)C)NC(=O)[C@H]([C@@H](C)CC)N(C)C(=O)C [epoxomicin]
# Outline: as §1
# [3] = compound: CCn1c(C(=O)N(C2CC2)C2CC2)cc2c3c(ncn3C)c(Nc3cc(C)n(C)n3)nc21
# Outline: as §1
# [4] = compound: CCn1cc(-c2ccnc3[nH]c(-c4cccc(CN(C)C)c4)cc23)c(-c2ccc(NC(=O)N(C)C)cc2)n1
# Outline: as §1
# [5] = compound: CN(C)CC(=O)Nc1ccc2[nH]c(=O)c3ccccc3c2c1
# Outline: as §1
# rosiglitazone = compound: CN(CCOC1=CC=C(C=C1)C[C@H]2C(=O)NC(=O)S2)C3=CC=CC=N3 (racemic) [rosiglitazone]
# Outline: as §1
# [6] = compound: CN1C2=C(C3=C1C(=O)N(N=C3)CC4=CC(=CC=C4)N)SC(=C2)S(=O)C
# Outline: as §1
# [7] = compound: CN1CCC(CNc2ccc3ncc(-c4cccc(OC(F)(F)F)c4)n3n2)CC1
# Outline: as §1
# saracatinib = compound: CN1CCN(CCOc2cc(OC3CCOCC3)c3c(Nc4c(Cl)ccc5c4OCO5)ncnc3c2)CC1 [saracatinib]
# Outline: as §1
# sotrastaurin = compound: CN1CCN(c2nc(C3=C(c4c[nH]c5ccccc45)C(=O)NC3=O)c3ccccc3n2)CC1 [sotrastaurin]
# Outline: as §1
# alvocidib = compound: CN1CC[C@H](c2c(O)cc(O)c3c(=O)cc(-c4ccccc4Cl)oc23)[C@H](O)C1 [alvocidib]
# Outline: as §1
# Tubastatin A = compound: CN1CCc2c(c3ccccc3n2Cc2ccc(C(=O)NO)cc2)C1 [Tubastatin A]
# Outline: as §1
# [8] = compound: CNC(=O)C1=CC=CC=C1NC2=NC(=NC=C2Cl)NC3=C(C=C(C=C3)N4CCOCC4)OC
# Outline: as §1
# defactinib = compound: CNC(=O)c1ccc(Nc2ncc(C(F)(F)F)c(NCc3nccnc3N(C)S(C)(=O)=O)n2)cc1 [defactinib]
# Outline: as §1
# rucaparib = compound: CNCc1ccc(-c2[nH]c3cc(F)cc4c3c2CCNC4=O)cc1 [rucaparib]
# Outline: as §1
# [9] = compound: CNc1nc(-c2ccc3c(N)n[nH]c3c2)cc(N2C[C@@H](C(=O)NC3CCCCC3)CC[C@H]2C)n1
# Outline: as §1
# encorafenib = compound: COC(=O)N[C@@H](C)CNc1nccc(-c2cn(C(C)C)nc2-c2cc(Cl)cc(NS(C)(=O)=O)c2F)n1 [encorafenib]
# Outline: as §1
# [10] = compound: COC(=O)[C@H](CCSC)NC(=O)C1=C(C=C(C=C1)NC[C@H](CS)N)C2=CC=CC=C2
# Outline: as §1
# Sequence of UniProt Q66PJ3 (Q66PJ3 whole entry, looked up): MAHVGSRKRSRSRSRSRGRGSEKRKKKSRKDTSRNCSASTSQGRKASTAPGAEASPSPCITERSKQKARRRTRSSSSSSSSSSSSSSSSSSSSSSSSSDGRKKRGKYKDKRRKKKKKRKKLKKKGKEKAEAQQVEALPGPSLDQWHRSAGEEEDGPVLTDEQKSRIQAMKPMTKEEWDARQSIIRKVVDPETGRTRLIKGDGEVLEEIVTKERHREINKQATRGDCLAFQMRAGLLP
# Sequence of UniProt P21283 (P21283 whole entry, looked up): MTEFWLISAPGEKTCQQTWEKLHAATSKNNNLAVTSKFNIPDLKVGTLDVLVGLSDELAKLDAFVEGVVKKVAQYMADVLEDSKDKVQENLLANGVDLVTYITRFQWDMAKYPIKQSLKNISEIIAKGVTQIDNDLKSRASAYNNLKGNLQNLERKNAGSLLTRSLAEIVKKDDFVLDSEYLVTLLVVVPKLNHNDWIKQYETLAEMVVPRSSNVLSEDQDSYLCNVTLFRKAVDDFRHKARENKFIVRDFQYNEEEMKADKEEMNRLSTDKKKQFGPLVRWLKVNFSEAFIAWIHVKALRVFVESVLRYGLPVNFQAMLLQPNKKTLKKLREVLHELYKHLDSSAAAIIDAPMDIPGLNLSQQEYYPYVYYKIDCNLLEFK
# Sequence of UniProt Q9UEY8 (Q9UEY8 whole entry, looked up): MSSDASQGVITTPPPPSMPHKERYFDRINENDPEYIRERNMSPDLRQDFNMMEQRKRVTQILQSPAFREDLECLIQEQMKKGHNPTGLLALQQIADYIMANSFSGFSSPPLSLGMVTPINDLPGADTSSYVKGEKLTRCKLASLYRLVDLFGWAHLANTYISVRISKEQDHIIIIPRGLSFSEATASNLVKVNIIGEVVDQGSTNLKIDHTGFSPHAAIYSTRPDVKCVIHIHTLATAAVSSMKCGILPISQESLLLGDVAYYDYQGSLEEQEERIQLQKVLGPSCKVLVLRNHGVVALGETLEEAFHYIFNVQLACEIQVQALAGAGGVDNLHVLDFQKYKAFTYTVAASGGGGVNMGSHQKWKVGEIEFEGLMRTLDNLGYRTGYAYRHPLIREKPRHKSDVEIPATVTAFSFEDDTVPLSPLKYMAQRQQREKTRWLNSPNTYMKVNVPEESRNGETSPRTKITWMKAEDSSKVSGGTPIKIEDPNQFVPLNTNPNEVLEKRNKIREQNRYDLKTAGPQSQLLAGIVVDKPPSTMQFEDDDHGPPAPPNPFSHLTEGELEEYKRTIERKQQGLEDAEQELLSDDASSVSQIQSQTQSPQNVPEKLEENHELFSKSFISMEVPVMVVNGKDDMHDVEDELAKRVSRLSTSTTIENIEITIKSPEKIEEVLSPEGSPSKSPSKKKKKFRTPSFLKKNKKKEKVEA
# Sequence of UniProt Q9NYF8 (Q9NYF8 whole entry, looked up): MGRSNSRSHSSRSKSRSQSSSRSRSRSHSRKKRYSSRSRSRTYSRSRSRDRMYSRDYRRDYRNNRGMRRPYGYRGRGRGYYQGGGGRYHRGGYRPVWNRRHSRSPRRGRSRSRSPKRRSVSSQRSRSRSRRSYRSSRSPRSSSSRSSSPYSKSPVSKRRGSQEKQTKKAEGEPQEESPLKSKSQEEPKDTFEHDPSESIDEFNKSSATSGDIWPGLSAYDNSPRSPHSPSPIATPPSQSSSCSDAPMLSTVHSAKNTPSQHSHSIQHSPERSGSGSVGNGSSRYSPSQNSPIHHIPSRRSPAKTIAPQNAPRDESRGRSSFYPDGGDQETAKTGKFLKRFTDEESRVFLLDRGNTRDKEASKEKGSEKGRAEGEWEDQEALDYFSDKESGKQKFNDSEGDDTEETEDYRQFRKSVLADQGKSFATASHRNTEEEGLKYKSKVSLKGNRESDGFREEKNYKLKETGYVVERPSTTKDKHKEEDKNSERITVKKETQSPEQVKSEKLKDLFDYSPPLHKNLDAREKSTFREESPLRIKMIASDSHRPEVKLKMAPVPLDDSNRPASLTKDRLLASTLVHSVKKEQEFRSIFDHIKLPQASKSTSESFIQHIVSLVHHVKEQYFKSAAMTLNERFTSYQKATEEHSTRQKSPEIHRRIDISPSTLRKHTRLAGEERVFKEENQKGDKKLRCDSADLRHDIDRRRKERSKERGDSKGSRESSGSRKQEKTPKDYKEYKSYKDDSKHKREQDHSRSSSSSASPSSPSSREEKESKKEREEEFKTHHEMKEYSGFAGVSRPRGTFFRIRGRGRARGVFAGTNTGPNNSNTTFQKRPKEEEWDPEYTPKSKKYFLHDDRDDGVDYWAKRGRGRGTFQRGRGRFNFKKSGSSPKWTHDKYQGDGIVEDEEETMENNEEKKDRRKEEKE
# Sequence of UniProt Q9ULC5 (Q9ULC5 whole entry, looked up): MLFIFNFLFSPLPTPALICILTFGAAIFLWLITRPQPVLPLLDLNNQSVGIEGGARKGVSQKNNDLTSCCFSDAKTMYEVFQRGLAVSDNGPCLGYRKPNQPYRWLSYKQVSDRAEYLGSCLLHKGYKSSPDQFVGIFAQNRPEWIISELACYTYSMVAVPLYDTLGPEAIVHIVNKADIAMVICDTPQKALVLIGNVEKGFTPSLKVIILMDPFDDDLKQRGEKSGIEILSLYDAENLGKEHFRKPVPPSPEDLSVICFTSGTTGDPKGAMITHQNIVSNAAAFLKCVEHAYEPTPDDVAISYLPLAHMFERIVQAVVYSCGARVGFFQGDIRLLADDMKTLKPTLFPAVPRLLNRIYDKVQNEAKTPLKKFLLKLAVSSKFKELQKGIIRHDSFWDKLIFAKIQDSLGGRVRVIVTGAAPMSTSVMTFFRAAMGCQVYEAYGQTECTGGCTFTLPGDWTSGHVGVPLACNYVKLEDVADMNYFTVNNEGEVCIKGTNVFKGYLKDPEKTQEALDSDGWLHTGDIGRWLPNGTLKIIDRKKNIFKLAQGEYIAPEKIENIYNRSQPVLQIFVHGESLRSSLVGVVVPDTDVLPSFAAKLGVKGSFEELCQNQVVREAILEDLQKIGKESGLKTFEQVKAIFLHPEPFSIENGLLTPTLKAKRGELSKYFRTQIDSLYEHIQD
# Sequence of UniProt Q9UKV5 (Q9UKV5 whole entry, looked up): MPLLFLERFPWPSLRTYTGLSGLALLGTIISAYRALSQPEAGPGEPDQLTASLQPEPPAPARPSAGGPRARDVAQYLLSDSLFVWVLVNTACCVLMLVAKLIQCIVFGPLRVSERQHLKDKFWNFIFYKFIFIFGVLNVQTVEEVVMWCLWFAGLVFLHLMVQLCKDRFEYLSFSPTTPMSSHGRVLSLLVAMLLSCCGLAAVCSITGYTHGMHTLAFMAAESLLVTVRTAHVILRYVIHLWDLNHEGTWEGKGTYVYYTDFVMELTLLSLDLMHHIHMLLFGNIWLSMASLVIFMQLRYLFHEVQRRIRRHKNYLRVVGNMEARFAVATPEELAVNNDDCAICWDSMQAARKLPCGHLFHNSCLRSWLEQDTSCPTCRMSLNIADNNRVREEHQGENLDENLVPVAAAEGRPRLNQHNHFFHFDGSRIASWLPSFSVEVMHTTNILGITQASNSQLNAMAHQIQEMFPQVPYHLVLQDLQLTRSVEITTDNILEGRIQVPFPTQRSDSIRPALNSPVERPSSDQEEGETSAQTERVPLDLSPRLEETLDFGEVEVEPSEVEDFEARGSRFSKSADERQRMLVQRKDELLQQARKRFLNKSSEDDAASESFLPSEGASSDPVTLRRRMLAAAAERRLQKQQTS
# Sequence of UniProt P54886 (P54886 whole entry, looked up): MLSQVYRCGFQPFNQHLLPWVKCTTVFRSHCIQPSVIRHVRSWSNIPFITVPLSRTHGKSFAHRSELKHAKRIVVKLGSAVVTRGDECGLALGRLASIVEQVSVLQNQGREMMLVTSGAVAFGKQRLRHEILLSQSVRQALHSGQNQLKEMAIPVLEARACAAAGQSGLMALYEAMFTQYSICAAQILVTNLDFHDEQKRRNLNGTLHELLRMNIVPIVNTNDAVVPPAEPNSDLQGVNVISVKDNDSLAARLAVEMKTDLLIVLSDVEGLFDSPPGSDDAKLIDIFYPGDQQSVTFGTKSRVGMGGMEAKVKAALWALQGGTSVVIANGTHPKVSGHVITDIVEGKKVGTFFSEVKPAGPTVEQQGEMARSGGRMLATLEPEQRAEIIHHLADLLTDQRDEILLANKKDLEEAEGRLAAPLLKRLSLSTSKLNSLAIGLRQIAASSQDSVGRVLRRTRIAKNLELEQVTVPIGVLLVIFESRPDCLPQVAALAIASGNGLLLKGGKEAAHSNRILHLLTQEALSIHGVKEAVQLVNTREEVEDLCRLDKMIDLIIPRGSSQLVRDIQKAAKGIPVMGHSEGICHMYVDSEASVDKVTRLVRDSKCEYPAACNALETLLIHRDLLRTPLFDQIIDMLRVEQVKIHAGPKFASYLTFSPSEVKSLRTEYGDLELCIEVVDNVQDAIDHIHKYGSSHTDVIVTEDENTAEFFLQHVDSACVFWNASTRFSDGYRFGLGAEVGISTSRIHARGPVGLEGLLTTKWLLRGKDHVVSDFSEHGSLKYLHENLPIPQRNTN
# Sequence of UniProt Q16864 (Q16864 whole entry, looked up): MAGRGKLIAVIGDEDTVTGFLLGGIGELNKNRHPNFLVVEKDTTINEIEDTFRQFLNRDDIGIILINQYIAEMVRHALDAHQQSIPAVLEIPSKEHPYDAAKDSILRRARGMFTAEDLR
# Sequence of UniProt Q9Y6H3 (Q9Y6H3 whole entry, looked up): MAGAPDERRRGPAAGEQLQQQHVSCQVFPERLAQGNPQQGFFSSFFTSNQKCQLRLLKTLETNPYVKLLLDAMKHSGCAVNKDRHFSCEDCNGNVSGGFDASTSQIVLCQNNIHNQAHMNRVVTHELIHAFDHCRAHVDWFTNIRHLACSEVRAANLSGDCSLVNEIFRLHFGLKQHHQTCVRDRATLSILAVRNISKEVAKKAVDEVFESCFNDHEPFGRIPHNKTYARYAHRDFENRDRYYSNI
# Sequence of UniProt Q8WUW1 (Q8WUW1 whole entry, looked up): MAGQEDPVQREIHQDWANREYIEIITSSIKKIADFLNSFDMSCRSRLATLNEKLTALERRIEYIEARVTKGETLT
Target,log2 fold change [1],log2 fold change (volasertib),log2 fold change [2],log2 fold change (epoxomicin),log2 fold change [3],log2 fold change [4],log2 fold change [5],log2 fold change (rosiglitazone),log2 fold change [6],log2 fold change [7],log2 fold change (saracatinib),log2 fold change (sotrastaurin),log2 fold change (alvocidib),log2 fold change (Tubastatin A),log2 fold change [8],log2 fold change (defactinib),log2 fold change (rucaparib),log2 fold change [9],log2 fold change (encorafenib),log2 fold change [10]
BCLAF1 (UniProt Q9NYF8),-0.089,-0.08,0.024,-0.027,-0.016,-0.002,0.099,0.018,-0.015,0.024,-0.033,0.039,-0.271,0.184,-0.275,-0.382,0.017,-0.057,0.013,-0.028
ACSL5 isoform 3 (UniProt Q9ULC5),-0.013,-0.088,0.029,0.005,0.03,-0.068,-0.084,-0.009,-0.216,-0.361 (active),0.058,0.078,-0.082,-0.057,0.071,-0.063,0.005,-0.132,-0.072,0
ARMC8 (UniProt Q8IUR7),-0.055,-0.14,0.053,-0.008,-0.005,0.003,-0.007,-0.029,0.053,0.043,-0.05,-0.07,-0.049,0.009,0.016,-0.005,0.017,0.228,0.026,-0.031
ATP23 (UniProt Q9Y6H3),-0.007,0.004,-0.078,0.016,0.059,0.055,-0.045,-0.011,-0.087,-0.478 (active),0.029,0.04,-0.031,-0.056,0.055,0.028,0.096,0.041,0.001,0.01
BYSL (UniProt Q13895),-0.009,-0.113,0.072,0.118,-0.077,0.053,0.079,0.045,0.09,0.053,-0.042,-0.101,-0.03,0.136,0.034,-0.004,-0.004,0.094,0.034,-0.073
ADD3 (UniProt Q9UEY8),0.098,0.056,-0.024,0.014,0.01,0.054,-0.03,-0.006,-0.056,-0.023,0.032,-0.087,-0.068,-0.02,-0.005,-0.018,-0.013,-0.039,-0.003,0.045
ALDH18A1 (UniProt P54886),-0.418,-0.713 (active),0.092,0.1,-0.117,-0.208,0.041,0.148,0.054,-0.054,-0.038,-0.178,0.063,-0.027,-0.065,-0.122,0.001,-0.281,0.098,-0.047
ATP11A (UniProt P98196),0.266,0.058,-0.094,0.001,0.026,-0.022,0.031,0.045,-0.083,0.084,0.082,0.094,0.059,0.007,-0.002,-0.093,0.192,0.044,0.008,0.017
AMFR (UniProt Q9UKV5),-0.205,-0.215,0.044,0.049,-0.059,0,-0.007,0.022,0.01,-0.055,-0.06,-0.056,-0.021,-0.016,0.088,-0.043,0.011,-0.015,0.033,0.008
ATP6V1C1 (UniProt P21283),0.027,-0.196,0.066,0.064,-0.022,-0.282 (active),-0.008,0.032,0.069,0.377 (active),-0.193,-0.07,0.026,0.059,-0.034,-0.011,0.137,0.004,0.083,-0.013
ARL6IP4 (UniProt Q66PJ3),0.008,-0.009,-0.023,0.014,0.015,-0.025,0.001,0.017,-0.065,0.01,-0.026,0.023,-0.024,-0.024,-0.05,-0.038,0.01,-0.002,-0.059,0.016
AGO1 (UniProt Q9UL18),0.215,0.124,-0.1,-0.148,-0.029,0.032,0.098,0.042,0.14,-0.151,-0.066,-0.307,0.141,-0.164,-0.039,-0.03,0.16,-0.085,0.086,-0.036
AARSD1 isoform 3 (UniProt Q9BTE6),-0.081,-0.27 (active),0.019,0.083,0.009,-0.01,0.037,0.05,0.02,0.021,-0.009,-0.113,-0.016,-0.336 (active),0.081,-0.071,-0.077,-0.037,0.08,0.004
BRK1 isoform 2 (UniProt Q8WUW1),0.074,-0.021,-0.02,0.497 (active),0.021,-0.009,0.031,0.011,-0.053,0.137,0.036,0.007,-0.027,0.037,-0.011,-0.074,-0.05,-0.03,-0.063,-0.018
ATP6V1F isoform 2 (UniProt Q16864),0.01,-0.036,-0.043,0.525 (active),-0.02,0.02,0.165,0.003,0.033,0.056,-0.198,0.092,-0.174,0.11,0.031,0.007,-0.037,-0.129,-0.039,0.238
ACBD6 (UniProt Q9BR61),-0.032,-0.473 (active),0.103,0.05,0.01,-0.11,0.141,0.363,-0.099,0.046,-0.129,-0.115,-0.076,0.196,0.067,-0.112,-0.061,0.006,0.098,-0.047

# From the supplement of paper PMC10849652
